The values below come from ChEMBL document CHEMBL2218924, “A broad activity screen in support of a chemogenomic map for kinase signalling research and drug discovery” (Biochem J, 2013).

The target in experiment [1] is Serine/threonine-protein kinase SIK1 (Homo sapiens) (UniProt P57059). The settings on record: at 10 µM.
In experiment [2] the target is SRSF protein kinase 1 (Homo sapiens) (UniProt Q96SB4). As to conditions: at 1 µM.
For experiment [3] the target is unchanged. As to conditions: at 10 µM.
In experiment [4] the target is SRSF protein kinase 2 (Homo sapiens) (UniProt P78362). As to conditions: at 1 µM.
Sequence of SRSF protein kinase 2 (Homo sapiens) (P78362 whole entry, looked up): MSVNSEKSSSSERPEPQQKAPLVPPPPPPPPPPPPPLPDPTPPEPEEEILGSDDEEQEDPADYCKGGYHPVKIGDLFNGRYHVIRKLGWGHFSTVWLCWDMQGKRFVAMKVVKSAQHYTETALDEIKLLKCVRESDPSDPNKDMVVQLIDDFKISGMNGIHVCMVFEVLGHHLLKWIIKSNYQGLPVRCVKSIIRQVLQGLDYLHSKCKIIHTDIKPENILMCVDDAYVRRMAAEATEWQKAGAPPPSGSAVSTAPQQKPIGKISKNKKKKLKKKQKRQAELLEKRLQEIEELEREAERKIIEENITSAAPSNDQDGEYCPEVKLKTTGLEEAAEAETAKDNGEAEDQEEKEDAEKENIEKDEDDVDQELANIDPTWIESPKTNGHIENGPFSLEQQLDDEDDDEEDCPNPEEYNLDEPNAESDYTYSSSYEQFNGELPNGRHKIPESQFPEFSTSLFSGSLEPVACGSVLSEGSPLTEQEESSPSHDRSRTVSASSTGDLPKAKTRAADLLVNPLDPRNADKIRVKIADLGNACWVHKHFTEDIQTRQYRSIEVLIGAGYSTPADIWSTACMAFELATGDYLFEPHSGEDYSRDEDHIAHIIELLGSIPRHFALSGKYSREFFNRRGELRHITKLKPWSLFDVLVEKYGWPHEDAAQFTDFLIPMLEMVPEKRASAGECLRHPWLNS
The target is the same in experiment [5]. As to conditions: at 10 µM.
The target of experiment [6] is Serine/threonine-protein kinase 33 (Homo sapiens) (UniProt Q9BYT3). As to conditions: at 1 µM.
Sequence of Serine/threonine-protein kinase 33 (Homo sapiens) (Q9BYT3 whole entry, looked up): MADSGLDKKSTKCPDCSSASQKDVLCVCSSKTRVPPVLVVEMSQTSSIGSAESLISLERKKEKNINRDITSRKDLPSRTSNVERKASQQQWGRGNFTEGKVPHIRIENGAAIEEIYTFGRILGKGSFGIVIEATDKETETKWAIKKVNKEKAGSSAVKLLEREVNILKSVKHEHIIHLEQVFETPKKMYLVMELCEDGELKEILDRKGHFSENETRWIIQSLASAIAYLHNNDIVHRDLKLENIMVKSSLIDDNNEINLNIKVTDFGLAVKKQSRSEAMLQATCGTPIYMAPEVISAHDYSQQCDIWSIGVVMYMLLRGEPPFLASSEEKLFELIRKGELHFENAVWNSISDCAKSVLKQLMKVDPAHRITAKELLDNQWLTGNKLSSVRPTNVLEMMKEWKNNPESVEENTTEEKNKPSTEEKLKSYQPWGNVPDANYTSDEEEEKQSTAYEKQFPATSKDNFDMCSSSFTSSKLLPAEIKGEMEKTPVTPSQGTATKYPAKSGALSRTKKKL
For experiment [7] the target is unchanged. As to conditions: at 10 µM.
Experiment [8] deals with Serine/threonine-protein kinase PLK2 (Homo sapiens) (UniProt Q9NYY3). As to conditions: at 1 µM.
Sequence of Serine/threonine-protein kinase PLK2 (Homo sapiens) (Q9NYY3 whole entry, looked up): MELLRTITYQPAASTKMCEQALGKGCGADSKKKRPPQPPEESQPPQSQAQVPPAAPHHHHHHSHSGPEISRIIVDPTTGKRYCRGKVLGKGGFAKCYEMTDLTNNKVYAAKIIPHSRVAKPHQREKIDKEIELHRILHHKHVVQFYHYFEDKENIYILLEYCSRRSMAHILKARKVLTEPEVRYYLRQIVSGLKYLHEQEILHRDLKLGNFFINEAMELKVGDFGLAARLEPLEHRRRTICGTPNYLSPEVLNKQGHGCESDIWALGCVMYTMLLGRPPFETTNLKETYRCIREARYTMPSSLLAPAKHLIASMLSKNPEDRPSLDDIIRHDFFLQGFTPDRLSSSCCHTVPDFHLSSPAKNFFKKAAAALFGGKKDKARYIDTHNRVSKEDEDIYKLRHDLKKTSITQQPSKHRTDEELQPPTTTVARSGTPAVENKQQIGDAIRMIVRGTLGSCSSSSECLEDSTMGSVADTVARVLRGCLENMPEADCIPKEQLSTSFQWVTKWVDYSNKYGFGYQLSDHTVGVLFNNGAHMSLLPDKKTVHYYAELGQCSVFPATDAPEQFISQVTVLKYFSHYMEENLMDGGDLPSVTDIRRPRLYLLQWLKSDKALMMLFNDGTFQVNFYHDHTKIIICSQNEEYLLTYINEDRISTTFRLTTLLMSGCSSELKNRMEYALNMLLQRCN
The target is the same in experiment [9]. The settings on record: at 10 µM.
In experiment [10] the target is Tyrosine-protein kinase SYK (Homo sapiens) (UniProt P43405). As to conditions: at 1 µM.
The target is the same in experiment [11]. As to conditions: at 10 µM.
Experiment [12] has as its target T1, Mitogen-activated protein kinase kinase kinase 7 (Homo sapiens) (UniProt O43318).
T1 sequence (whole entry): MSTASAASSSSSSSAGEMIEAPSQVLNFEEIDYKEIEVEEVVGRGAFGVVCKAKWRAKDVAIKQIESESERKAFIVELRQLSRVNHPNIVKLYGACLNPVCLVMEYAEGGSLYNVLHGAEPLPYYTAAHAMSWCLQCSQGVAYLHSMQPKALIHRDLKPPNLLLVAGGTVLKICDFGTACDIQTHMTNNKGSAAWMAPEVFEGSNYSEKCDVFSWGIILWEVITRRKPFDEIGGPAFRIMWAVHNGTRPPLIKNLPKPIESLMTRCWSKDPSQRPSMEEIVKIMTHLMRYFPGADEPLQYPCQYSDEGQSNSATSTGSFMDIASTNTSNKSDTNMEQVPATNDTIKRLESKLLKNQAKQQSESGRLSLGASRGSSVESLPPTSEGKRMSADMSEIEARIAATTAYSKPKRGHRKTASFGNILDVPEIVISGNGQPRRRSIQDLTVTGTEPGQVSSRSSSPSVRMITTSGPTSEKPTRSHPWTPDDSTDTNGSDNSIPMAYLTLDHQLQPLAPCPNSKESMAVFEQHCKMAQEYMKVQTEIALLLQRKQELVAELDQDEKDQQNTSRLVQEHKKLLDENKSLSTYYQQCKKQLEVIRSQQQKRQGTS
The settings on record: at 1 µM.

The target of experiment [13] is T1, Mitogen-activated protein kinase kinase kinase 7 (Homo sapiens). The settings on record: at 10 µM.
Experiment [14] addresses T2, Serine/threonine-protein kinase TAO1 (Homo sapiens) (UniProt Q7L7X3).
T2 sequence (whole entry): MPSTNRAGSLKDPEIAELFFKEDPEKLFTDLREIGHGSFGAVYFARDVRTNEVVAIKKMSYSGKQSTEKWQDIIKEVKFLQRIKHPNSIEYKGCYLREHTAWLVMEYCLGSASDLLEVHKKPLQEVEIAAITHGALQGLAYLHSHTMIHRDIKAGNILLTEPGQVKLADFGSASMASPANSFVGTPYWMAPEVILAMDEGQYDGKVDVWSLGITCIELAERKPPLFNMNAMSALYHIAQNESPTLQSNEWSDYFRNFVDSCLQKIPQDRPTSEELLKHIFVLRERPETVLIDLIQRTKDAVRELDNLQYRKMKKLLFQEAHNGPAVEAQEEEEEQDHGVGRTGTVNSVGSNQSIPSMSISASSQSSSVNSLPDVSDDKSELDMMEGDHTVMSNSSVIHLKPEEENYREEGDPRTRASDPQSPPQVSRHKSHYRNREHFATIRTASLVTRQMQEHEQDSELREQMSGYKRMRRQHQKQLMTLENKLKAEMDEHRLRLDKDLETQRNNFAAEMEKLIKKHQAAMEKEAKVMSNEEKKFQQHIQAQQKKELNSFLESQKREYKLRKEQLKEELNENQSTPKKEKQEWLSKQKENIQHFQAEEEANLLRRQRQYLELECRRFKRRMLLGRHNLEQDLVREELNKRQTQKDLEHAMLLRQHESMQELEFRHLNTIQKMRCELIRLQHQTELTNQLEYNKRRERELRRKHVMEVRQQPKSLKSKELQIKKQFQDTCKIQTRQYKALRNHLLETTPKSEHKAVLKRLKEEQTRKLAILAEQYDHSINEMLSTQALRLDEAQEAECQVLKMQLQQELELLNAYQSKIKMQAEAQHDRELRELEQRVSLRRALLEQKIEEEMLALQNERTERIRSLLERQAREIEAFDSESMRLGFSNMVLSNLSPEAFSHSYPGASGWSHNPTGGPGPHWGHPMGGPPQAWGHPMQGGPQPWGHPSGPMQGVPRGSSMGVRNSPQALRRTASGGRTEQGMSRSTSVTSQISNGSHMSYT
The settings on record: at 1 µM.

In experiment [15] the target is T2, Serine/threonine-protein kinase TAO1 (Homo sapiens). The settings on record: at 10 µM.
In experiment [16] the target is T3, Serine/threonine-protein kinase TAO2 (Homo sapiens) (UniProt Q9UL54).
T3 sequence (whole entry): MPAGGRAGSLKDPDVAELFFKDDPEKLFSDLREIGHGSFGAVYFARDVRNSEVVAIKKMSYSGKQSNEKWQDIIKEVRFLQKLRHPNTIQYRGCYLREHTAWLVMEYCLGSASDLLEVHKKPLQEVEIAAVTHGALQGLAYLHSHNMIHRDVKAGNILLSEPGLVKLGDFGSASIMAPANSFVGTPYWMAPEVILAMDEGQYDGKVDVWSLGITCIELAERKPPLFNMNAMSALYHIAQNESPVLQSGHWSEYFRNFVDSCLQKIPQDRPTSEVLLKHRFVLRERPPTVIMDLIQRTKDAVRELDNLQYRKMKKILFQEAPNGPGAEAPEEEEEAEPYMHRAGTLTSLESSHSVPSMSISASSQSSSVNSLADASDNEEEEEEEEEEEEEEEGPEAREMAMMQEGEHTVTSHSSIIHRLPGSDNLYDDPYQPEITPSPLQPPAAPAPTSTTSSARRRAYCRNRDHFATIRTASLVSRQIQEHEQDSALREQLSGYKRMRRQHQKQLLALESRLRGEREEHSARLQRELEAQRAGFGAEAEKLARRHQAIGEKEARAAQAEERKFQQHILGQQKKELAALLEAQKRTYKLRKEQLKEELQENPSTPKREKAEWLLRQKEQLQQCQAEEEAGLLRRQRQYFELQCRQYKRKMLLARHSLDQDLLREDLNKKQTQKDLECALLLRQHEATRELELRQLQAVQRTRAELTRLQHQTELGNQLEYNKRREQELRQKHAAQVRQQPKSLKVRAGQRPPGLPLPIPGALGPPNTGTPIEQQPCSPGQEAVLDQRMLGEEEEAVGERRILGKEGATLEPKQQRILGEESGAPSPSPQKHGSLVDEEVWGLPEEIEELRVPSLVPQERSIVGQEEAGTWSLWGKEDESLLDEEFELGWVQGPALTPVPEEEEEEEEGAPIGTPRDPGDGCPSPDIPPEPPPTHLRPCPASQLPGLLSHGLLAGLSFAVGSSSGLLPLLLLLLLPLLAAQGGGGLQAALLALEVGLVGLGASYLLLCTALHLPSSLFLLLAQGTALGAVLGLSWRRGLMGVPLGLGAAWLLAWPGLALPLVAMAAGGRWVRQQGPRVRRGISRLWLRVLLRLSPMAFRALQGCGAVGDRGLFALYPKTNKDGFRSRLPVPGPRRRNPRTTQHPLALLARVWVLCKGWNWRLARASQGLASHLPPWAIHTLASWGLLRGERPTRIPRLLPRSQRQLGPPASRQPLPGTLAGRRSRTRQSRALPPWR
As to conditions: at 1 µM.

In experiment [17] the target is T3, Serine/threonine-protein kinase TAO2 (Homo sapiens). As to conditions: at 10 µM.
The target in experiment [18] is T4, Serine/threonine-protein kinase TAO3 (Homo sapiens) (UniProt Q9H2K8).
T4 sequence (whole entry): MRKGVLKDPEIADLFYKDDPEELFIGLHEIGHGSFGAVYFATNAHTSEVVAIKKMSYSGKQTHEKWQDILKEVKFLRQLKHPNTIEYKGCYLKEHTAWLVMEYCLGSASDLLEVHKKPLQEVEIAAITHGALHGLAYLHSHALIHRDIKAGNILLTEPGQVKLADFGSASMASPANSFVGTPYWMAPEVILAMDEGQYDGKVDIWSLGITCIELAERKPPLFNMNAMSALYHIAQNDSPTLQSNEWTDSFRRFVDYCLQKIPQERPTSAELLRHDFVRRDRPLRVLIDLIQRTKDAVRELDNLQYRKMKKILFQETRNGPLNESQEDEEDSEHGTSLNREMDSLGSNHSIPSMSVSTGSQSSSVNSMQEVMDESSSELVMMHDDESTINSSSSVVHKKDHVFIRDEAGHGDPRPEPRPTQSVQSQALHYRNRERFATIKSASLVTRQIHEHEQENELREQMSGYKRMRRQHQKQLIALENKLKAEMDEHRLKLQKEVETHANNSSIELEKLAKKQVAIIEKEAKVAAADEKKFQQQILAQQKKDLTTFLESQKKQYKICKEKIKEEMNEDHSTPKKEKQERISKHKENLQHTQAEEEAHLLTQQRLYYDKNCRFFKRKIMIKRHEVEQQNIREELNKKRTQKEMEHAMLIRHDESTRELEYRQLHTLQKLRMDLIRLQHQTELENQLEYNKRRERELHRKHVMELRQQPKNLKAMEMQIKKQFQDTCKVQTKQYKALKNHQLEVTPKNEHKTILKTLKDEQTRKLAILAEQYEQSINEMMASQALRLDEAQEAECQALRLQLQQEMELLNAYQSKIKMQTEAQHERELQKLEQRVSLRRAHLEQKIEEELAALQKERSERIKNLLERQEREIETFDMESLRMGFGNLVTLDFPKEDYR
As to conditions: at 1 µM.

Experiment [19] deals with T4, Serine/threonine-protein kinase TAO3 (Homo sapiens). As to conditions: at 10 µM.
Experiment [20] deals with T5, Serine/threonine-protein kinase TBK1 (Homo sapiens) (UniProt Q9UHD2).
T5 sequence (whole entry): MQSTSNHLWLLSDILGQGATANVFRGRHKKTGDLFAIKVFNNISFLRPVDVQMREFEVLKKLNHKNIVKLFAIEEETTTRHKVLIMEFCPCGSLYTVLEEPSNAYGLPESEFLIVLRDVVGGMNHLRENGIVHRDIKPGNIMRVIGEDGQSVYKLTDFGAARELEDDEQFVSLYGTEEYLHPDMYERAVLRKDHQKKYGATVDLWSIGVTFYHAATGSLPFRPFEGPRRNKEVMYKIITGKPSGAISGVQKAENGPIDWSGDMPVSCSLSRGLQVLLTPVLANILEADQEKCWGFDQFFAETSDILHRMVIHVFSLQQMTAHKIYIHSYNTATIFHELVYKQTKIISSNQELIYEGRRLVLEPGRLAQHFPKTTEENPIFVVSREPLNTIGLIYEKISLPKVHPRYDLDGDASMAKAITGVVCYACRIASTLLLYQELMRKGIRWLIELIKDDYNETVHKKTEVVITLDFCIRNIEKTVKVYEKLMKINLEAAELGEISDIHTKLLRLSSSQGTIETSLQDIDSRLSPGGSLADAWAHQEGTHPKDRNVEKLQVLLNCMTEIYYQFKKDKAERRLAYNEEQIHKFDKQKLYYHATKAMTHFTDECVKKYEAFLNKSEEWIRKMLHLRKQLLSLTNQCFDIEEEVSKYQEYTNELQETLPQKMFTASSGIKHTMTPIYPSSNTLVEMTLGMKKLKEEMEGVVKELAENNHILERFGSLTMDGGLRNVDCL
The settings on record: at 1 µM.

Sequence of SRSF protein kinase 1 (Homo sapiens) (Q96SB4 whole entry): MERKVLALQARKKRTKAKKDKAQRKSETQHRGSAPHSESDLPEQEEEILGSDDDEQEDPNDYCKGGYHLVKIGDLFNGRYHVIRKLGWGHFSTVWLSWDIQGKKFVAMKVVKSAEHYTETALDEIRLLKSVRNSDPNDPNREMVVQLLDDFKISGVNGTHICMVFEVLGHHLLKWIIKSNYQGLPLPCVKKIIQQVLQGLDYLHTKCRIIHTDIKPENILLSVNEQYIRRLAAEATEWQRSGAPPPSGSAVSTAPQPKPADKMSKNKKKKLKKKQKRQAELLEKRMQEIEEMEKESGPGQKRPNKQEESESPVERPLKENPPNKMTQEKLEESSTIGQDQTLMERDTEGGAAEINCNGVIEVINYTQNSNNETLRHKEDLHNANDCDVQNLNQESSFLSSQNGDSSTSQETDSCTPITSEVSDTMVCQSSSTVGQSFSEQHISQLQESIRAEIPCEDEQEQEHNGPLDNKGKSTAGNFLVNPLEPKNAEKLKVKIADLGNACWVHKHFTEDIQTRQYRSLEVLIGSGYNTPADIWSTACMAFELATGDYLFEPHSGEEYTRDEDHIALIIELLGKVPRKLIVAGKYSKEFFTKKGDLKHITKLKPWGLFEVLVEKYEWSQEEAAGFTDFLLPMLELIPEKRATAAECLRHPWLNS
Sequence of Serine/threonine-protein kinase SIK1 (Homo sapiens) (P57059 whole entry): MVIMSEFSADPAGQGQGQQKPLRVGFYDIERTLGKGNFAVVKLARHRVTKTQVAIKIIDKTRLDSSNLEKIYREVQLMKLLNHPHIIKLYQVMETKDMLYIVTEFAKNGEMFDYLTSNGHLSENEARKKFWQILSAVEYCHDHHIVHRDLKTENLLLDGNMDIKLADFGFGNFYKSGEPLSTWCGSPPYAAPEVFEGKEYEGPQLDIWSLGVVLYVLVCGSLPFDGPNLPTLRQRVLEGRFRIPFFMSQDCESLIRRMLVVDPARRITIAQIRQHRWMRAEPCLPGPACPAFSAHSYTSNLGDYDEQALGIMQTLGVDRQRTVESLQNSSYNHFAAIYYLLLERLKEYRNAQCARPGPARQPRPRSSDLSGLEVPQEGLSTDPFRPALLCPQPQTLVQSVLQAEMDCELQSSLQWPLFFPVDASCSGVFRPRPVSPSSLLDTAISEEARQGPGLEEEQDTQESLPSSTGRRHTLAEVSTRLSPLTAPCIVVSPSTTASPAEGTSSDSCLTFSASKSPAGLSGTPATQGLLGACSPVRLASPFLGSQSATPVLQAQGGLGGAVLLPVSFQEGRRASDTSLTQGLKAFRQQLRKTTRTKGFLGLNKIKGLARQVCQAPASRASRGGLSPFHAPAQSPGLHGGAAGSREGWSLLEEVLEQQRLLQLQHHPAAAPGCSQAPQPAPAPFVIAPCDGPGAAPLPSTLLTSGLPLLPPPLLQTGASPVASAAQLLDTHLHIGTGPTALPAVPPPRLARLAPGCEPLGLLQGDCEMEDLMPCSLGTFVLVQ

For `CC(C)n1cnc2/c(=N/c3cccc(Cl)c3)nc(NCCO)[nH]c21`, the residual activity in [1] was 28%; in experiment [2], 41%; in [3], -2%; in experiment [4], 27%; in [5] it was 2%; in experiment [6], 78%. In addition, the residual activity is 28% in experiment [7]; 61% in experiment [8]; 22% in [9]; 79% in [10]; 56% in [11]; 77% in [12]. For the same compound, the residual activity turned out to be 24% in experiment [13]; 87% in [14]; 59% in experiment [15]; 70% in experiment [16]; 63% in experiment [17]; 93% in [18]. The residual activity worked out at 54% in experiment [19] and 57% in [20].

In the case of `O=C(Nc1cccc(Nc2cc(Nc3cccc(C(F)(F)F)c3)ncn2)c1)C1CC1`, the residual activity in [1] stood at 104%; in [2], 96%; in [3] it was 88%; in [4] it was 90%; in experiment [5], 84%; in experiment [6], 99%. The residual activity in experiment [7] was 97%; in [8], 100%; in [9] it was 90%; in [10], 112%; in experiment [11], 105%; in experiment [12] it was 95%. The residual activity in [13] is 95%; in [14] it was 100%; in [15], 73%; in [16], 94%; in experiment [17], 80%; in experiment [18], 100%. For the same compound, the residual activity was determined as 96% in experiment [19] and 89% in experiment [20].

With `CC#CC(=O)Nc1cc2c(Nc3ccc(F)c(Cl)c3)ncnc2cn1`, the residual activity in experiment [1] amounted to 77%; in experiment [2], 91%; in [3], 100%; in experiment [4], 88%; in experiment [5] it was 88%; in [6] it was 94%. For the same compound, the residual activity in experiment [7] came to 98%; in [8], 97%; in experiment [9], 93%; in experiment [10] it was 117%; in [11], 87%; in experiment [12], 91%. Further, the residual activity was found to be 96% in experiment [13]; 104% in experiment [14]; 89% in experiment [15]; 97% in experiment [16]; 80% in [17]; 96% in [18]. The results for the residual activity in experiment [19] and in [20] were 95% and 78%, respectively.

For `N#C/C(=C(\N)Sc1ccc(N)cc1)c1ccccc1C(F)(F)F`, the residual activity in experiment [1] worked out at 85%; in [2], 99%; in experiment [3] it was 99%; in experiment [4], 108%; in experiment [5] it was 82%; in experiment [6], 92%. The residual activity in experiment [7] was 93%; in experiment [8], 100%; in experiment [9], 98%; in experiment [10] it was 73%; in [11], 78%; in experiment [12], 101%. The residual activity in [13] was 85%; in experiment [14] it was 89%; in experiment [15], 99%; in [16], 102%; in [17] it was 104%; in experiment [18], 99%. Besides, the residual activity was determined as 91% in [19] and 31% in [20].
